FBA Mtb inh: Mtb fructose-bisphosphate aldolase inhibition. P9WQA3. purified M. tuberculosis FBA, fluorescence read-out. inhibition, % at 1 µM. 360,000 tested, 2.3% active. AID 588726; in the data active means inhibition above about 27%;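 further: 0% = vehicle and 100% = reference inhibitor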
Target sequence (P9WQA3 whole entry, looked up): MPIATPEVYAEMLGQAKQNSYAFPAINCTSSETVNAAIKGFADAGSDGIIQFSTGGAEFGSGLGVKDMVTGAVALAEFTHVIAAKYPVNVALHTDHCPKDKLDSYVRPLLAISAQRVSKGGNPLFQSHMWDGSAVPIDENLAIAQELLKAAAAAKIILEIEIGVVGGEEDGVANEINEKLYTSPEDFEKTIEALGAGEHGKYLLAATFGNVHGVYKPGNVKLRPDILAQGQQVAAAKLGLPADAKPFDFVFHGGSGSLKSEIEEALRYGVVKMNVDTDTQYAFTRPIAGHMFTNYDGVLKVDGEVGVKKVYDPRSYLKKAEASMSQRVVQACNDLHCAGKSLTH
BoNT-A LC inh2: BoNT A light chain protease inhibition | inhibition, % at 10 µM | AID 588499 | 360,000 tested, 0.17% active | multiplex microsphere protease substrate cleavage, flow cytometry; further: plate controls were buffer without enzyme for full effect and enzyme alone for no effect
Bead autofluor: flagged as autofluorescent in microsphere protease counterscreen. compound autofluorescence counterscreen, microsphere flow cytometry; active compounds read high. fluorescence intensity (test concentration not listed). 360,000 tested, 3.1% active. AID 624483; in the data active means fluorescence intensity above about 16000; inconclusive means no clear call, values can overlap the other calls
Anthrax LF inh2: inhibitors of Bacillus anthracis lethal factor protease; P15917; multiplex microsphere protease cleavage assay, LF; inhibition, % at 10 µM; 360,000 tested, 0.12% active; AID 588501; further: plate controls were buffer without enzyme for full effect and enzyme alone for no effect
GDH-TPI inh: inhibits GDH-TPI coupling enzymes, artifact for Mtb FBA screen | GDH-TPI coupled enzyme counterscreen, NADH absorbance | inhibition, % at 4.8 µM | 360,000 tested, 1.2% active | AID 588335; in the data active means inhibition above about 30%;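 further: 0% = DMSO wells and 100% = wells lacking the enzyme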
BoNT-F LC inh: BoNT F light chain protease inhibition | Multiplex microsphere protease cleavage assay, flow cytometry | inhibition, % at 10 µM | 360,000 tested, 0.22% active | AID 588497; in the data active means inhibition above about 35%, passing the limit was not always enough; inconclusive means no clear call, values can overlap the other calls; further: plate controls were buffer without enzyme for full effect and enzyme alone for no effect
The depositor's hits bear a star. Hits are enriched below; roughly 6.7% of the tested compounds scored in any of these assays. Unless noted, no stated cut-off is given here; in the data, active means inhibition above about 30%; inconclusive means no clear call, values can overlap the other calls; inactive means below that.

Results for O=C(CSc1n[nH]c(=O)[nH]c1=O)N/N=C/C=C/c1ccccc1 ?
FBA Mtb inh: -1; BoNT-A LC inh2: 0; Bead autofluor: 4420; Anthrax LF inh2: -3; GDH-TPI inh: 43*; BoNT-F LC inh: -3

What do the screens show for `O=C(C1CCCN(Cc2cccc(F)c2)C1)N1CCCCC1` (stereo not drawn)?
FBA Mtb inh: -1; BoNT-A LC inh2: 0; Bead autofluor: 16903*; Anthrax LF inh2: -1; GDH-TPI inh: 14; BoNT-F LC inh: 2

How did O=c1[nH]cnc2c1ncn2-c1ccc(N(CCO)CCO)cc1 do in these assays?
FBA Mtb inh: 1; BoNT-A LC inh2: 0; Bead autofluor: 2830; Anthrax LF inh2: -2; GDH-TPI inh: 4; BoNT-F LC inh: -2

How did CC1=C(C(=O)OCc2ccccc2)C(c2ccc(C)cc2)NC(=O)N1 (stereo not drawn) do in these assays?
FBA Mtb inh: 0; BoNT-A LC inh2: 0; Bead autofluor: 3896; Anthrax LF inh2: 0; GDH-TPI inh: 4; BoNT-F LC inh: -2

Results for COc1c(F)cccc1C1=CC(=O)C[C@H](c2ccc3c(c2)OCO3)C1 ?
FBA Mtb inh: 0; BoNT-A LC inh2: 0; Bead autofluor: 3394; Anthrax LF inh2: -7; GDH-TPI inh: -4; BoNT-F LC inh: 0

What do the screens show for `CCC(NC(=O)CCc1c(C)c2cc3c4c(oc3cc2oc1=O)CCCC4)C(=O)O` (stereo not drawn)?
FBA Mtb inh: 9; BoNT-A LC inh2: -3; Bead autofluor: 3887; Anthrax LF inh2: -2; GDH-TPI inh: 7; BoNT-F LC inh: -9

How did CCN1CCN(CC(=O)N2N=CCC2c2ccccc2)CC1 (stereo not drawn) do in these assays?
FBA Mtb inh: -1; BoNT-A LC inh2: inconclusive; Bead autofluor: 3985; Anthrax LF inh2: -6; GDH-TPI inh: -3; BoNT-F LC inh: inconclusive

What do the screens show for `CCOC(=O)c1cc(NC(=O)c2ccc(OC)cc2)c(=O)oc1-c1ccccc1`?
FBA Mtb inh: 4; BoNT-A LC inh2: inconclusive; Bead autofluor: 22500*; Anthrax LF inh2: -4; GDH-TPI inh: 11; BoNT-F LC inh: -2

Results for CC(=O)N(Cc1cc2cc(C)c(C)cc2n2nnnc12)CC1COCCO1 (stereo not drawn) ?
FBA Mtb inh: 2; BoNT-A LC inh2: 2; Bead autofluor: 22636*; Anthrax LF inh2: -1; GDH-TPI inh: 1; BoNT-F LC inh: 2

How did Cc1nc2sc(C#N)c(N)c2c2c1CCCC2 do in these assays?
FBA Mtb inh: 36*; BoNT-A LC inh2: -1; Bead autofluor: 3172; Anthrax LF inh2: -4; GDH-TPI inh: -1; BoNT-F LC inh: -12

How did CCCn1c(N)c(Sc2ccccc2)c(=O)n(CCC)c1=O do in these assays?
FBA Mtb inh: 0; BoNT-A LC inh2: -1; Bead autofluor: 19729*; Anthrax LF inh2: -1; GDH-TPI inh: 1; BoNT-F LC inh: -1

How did O=C(c1ccco1)N1CCN(C2CC(=O)N(c3ccccc3)C2=O)CC1 (stereo not drawn) do in these assays?
FBA Mtb inh: 1; BoNT-A LC inh2: -1; Bead autofluor: 5895; Anthrax LF inh2: 10; GDH-TPI inh: -2; BoNT-F LC inh: -10

Results for Cc1cc(=O)[nH]c(N/N=C/C=C/c2ccccc2)n1 ?
FBA Mtb inh: -2; BoNT-A LC inh2: 0; Bead autofluor: 2568; Anthrax LF inh2: -1; GDH-TPI inh: 38*; BoNT-F LC inh: 5

How did COc1cccc(OC)c1C(=O)Nc1nnc(-c2cccs2)s1 do in these assays?
FBA Mtb inh: 13; BoNT-A LC inh2: 0; Bead autofluor: 4833; Anthrax LF inh2: -3; GDH-TPI inh: 29; BoNT-F LC inh: 2

Results for Oc1cccc(Nc2ncnc3ccccc23)c1 ?
FBA Mtb inh: 1; BoNT-A LC inh2: 0; Bead autofluor: 10790; Anthrax LF inh2: 1; GDH-TPI inh: 11; BoNT-F LC inh: -9

Results for O=C(CCc1ccc(S(=O)(=O)N2CCOCC2)cc1)Nc1nccs1 ?
FBA Mtb inh: -2; BoNT-A LC inh2: 0; Bead autofluor: 2844; Anthrax LF inh2: -4; GDH-TPI inh: -11; BoNT-F LC inh: 0

What do the screens show for `COc1ccc2[nH]c(=O)c(CN(C)C(=O)C3CCCCC3)cc2c1`?
FBA Mtb inh: 16; BoNT-A LC inh2: 0; Bead autofluor: 3251; Anthrax LF inh2: 1; GDH-TPI inh: 11; BoNT-F LC inh: -3

What do the screens show for `O=c1sc(/C=N/Nc2ccccc2)c(Cl)n1Cc1ccccc1`?
FBA Mtb inh: -1; BoNT-A LC inh2: 0; Bead autofluor: 2415; Anthrax LF inh2: 1; GDH-TPI inh: 86*; BoNT-F LC inh: -2

How did COc1cc2c(cc1NC(=O)CSc1ccccn1)oc1ccccc12 do in these assays?
FBA Mtb inh: 3; BoNT-A LC inh2: inconclusive; Bead autofluor: 20567*; Anthrax LF inh2: -3; GDH-TPI inh: -3; BoNT-F LC inh: -3

Results for CCC(C)(C)C(=O)Nc1nnc(CCc2ccccc2)s1 ?
FBA Mtb inh: -1; BoNT-A LC inh2: -1; Bead autofluor: 3221; Anthrax LF inh2: -1; GDH-TPI inh: -2; BoNT-F LC inh: 36*

How did COc1ccc(OC)c(C2C/C(=N/O)C(C)C(c3cc(OC)ccc3OC)N2)c1 (stereo not drawn) do in these assays?
FBA Mtb inh: 3; BoNT-A LC inh2: -3; Bead autofluor: 3870; Anthrax LF inh2: 7; GDH-TPI inh: 2; BoNT-F LC inh: 21

Results for COc1ccccc1C(=O)NNC(=O)C(=O)Nc1ccc(C)cc1 ?
FBA Mtb inh: -2; BoNT-A LC inh2: 1; Bead autofluor: 5169; Anthrax LF inh2: 1; GDH-TPI inh: 4; BoNT-F LC inh: 5

What do the screens show for `CCOc1ccc(/C=C/C(=O)Nc2ccc(C(N)=O)cc2)cc1OC`?
FBA Mtb inh: 5; BoNT-A LC inh2: -1; Bead autofluor: 2642; Anthrax LF inh2: -2; GDH-TPI inh: 51*; BoNT-F LC inh: -9

How did CCn1c(SCC(=O)NCc2ccccc2)nnc1-c1c[nH]c2ccccc12 do in these assays?
FBA Mtb inh: -4; BoNT-A LC inh2: 1; Bead autofluor: 22868*; Anthrax LF inh2: -7; GDH-TPI inh: -1; BoNT-F LC inh: -2

Results for CCn1c(SCC(=O)Nc2ccc3[nH]c(=O)[nH]c3c2)nnc1-c1ccccc1 ?
FBA Mtb inh: 0; BoNT-A LC inh2: 0; Bead autofluor: 4941; Anthrax LF inh2: -3; GDH-TPI inh: 5; BoNT-F LC inh: -10

Results for CCCN1C(=O)/C(=C/c2c(NCCCOC(C)C)nc3c(C)cccn3c2=O)SC1=S ?
FBA Mtb inh: -2; BoNT-A LC inh2: 15; Bead autofluor: 4542; Anthrax LF inh2: 8; GDH-TPI inh: 4; BoNT-F LC inh: 35*

What do the screens show for `O=C(CSCCc1ccccn1)Nc1ccc(Br)cn1`?
FBA Mtb inh: 3; BoNT-A LC inh2: 0; Bead autofluor: 23013*; Anthrax LF inh2: 0; GDH-TPI inh: 4; BoNT-F LC inh: -1

What do the screens show for `Nc1nnc(CCN2C(=O)CSC2=O)s1`?
FBA Mtb inh: 2; BoNT-A LC inh2: -2; Bead autofluor: 24168*; Anthrax LF inh2: 0; GDH-TPI inh: -8; BoNT-F LC inh: -4
